This passage reports Potency results from PubChem BioAssay (Tox21).

The nature of assay [1]: A CellTox Green Cytotoxicity Assay to monitor cytotoxicity in HEK293 cells - 32 hour (AID 1224881). Also: nearly all actives have a fitted effect of over 40% in size. Also: potency is read from the fitted curve at half-maximal effect. An outline of the steps:
(§1)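 HEK293 cells, 600/well, were preincubated 5 hours and then exposed to compounds at 37 C for up to 40 hours. A cell-impermeant cyanine dye staining dead-cell DNA was read by fluorescence at 0, 8, 16, 24, 32 and 40 h time points.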

Assay [2] is described as follows: A CellTox Green Cytotoxicity Assay to monitor cytotoxicity in HepG2 cells - 0 hour (AID 1224882). Also: nearly all actives have a fitted effect of over 35% in size. An outline of the steps:
(§2)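 HepG2 cells, 600/well, preincubated 5 h with CellTox Green dye, then exposed to Tox21 compounds in DMSO at 37 C for up to 40 h. Dead-cell DNA fluorescence read at the indicated time point.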

The nature of assay [3]: A CellTox Green Cytotoxicity Assay to monitor cytotoxicity in HepG2 cells - 32 hour (AID 1224883). Also: nearly all actives have a fitted effect of over 50% in size. Also: potency is read from the fitted curve at half-maximal effect. An outline of the steps: as §2
Assay [4] can be described thus: A CellTox Green Cytotoxicity Assay to monitor cytotoxicity in HEK293 cells - 8 hour (AID 1224884). Also: nearly all actives have a fitted effect of over 35% in size. An outline of the steps:
as §1

Assay [5] in a line: qHTS RealTime-Glo MT Cell Viability Assay in HepG2 cells - 16 hour (AID 1224885). Also: nearly all actives have a fitted effect of over 50% in size. Also: potency is read from the fitted curve at half-maximal effect. An outline of the steps:
(§3)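 HepG2 cells were seeded at 600 cells/well together with NanoLuc luciferase and a cell-permeant prosubstrate, preincubated 5 h at 37 C/5% CO2, then pin-dosed with compounds in DMSO. Nonlytic luminescence from viable cells was read at each time point.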
(In qHTS, concentration-response curves come from the screen itself.)

A short description of assay [6]: qHTS RealTime-Glo MT Cell Viability Assay in HEK293 cells - 24 hour (AID 1224886). Also: nearly all actives have a fitted effect of over 50% in size. Also: potency is read from the fitted curve at half-maximal effect. An outline of the steps:
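HEK293 cells were seeded at 600 cells/well together with NanoLuc luciferase and cell-permeant prosubstrate, preincubated 5 h at 37 C/5% CO2, then given compound in DMSO by pintool. Luminescence from viable-cell prosubstrate reduction was read repeatedly over 40 h.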

The nature of assay [7]: A CellTox Green Cytotoxicity Assay to monitor cytotoxicity in HEK293 cells - 16 hour (AID 1224888). Also: nearly all actives have a fitted effect of over 35% in size. An outline of the steps:
as §1

A short description of assay [8]: qHTS RealTime-Glo MT Cell Viability Assay in HepG2 cells - 0 hour (AID 1224889). Also: nearly all actives have a fitted effect of over 50% in size. Also: potency is read from the fitted curve at half-maximal effect. An outline of the steps: as §3
The nature of assay [9]: qHTS RealTime-Glo MT Cell Viability Assay in HEK293 cells - 8 hour (AID 1224887). Also: nearly all actives have a fitted effect of over 50% in size. Also: potency is read from the fitted curve at half-maximal effect. An outline of the steps: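 600 cells/well were plated with the nonlytic NanoLuc/prosubstrate reagent, pre-incubated 5 h, then given 23 nL of compound in DMSO. Incubation at 37 C for 40 h, with luminescence from viable-cell-reduced substrate read repeatedly from 0 h.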

Where “and” joins values, the source holds several entries; their conditions need not be identical. Equal values may be shown once. Records with an inconclusive call do not appear. A structure can be active in one record and inactive in another. Calls of active or inactive are those of the source. Calls follow the shape of the dose curve; as a rule, active = well fitted curve in the direction sought with a large enough effect in the repeat runs; inconclusive = weak or mixed curves; inactive = no such curve, though single readings can be large; an effect the other way counts as inactive or inconclusive. Residues, ends and D or L forms follow the SMILES beside them.

On to `O=C(c1ccccc1)C(O)c1ccccc1` (stereo unspecified), for which the Potency result in assay [1], in assay [2], in assay [3], in [4], in assay [5] and in assay [6] was “inactive” throughout. For the same compound, the Potency entry in assay [7] and in [8] was “inactive” each time.
For the compound `O=S(=O)(O)NC1CCCCC1`, the Potency entry in [1], in assay [2], in assay [3], in assay [4], in assay [5] and in [6] was “inactive” each time. In addition, the Potency entry in assay [9], in [7] and in assay [8] was “inactive” in each case.
On to `COc1c2occc2cc2ccc(=O)oc12`, for which the Potency entry in assay [1], in [2], in [3], in [4], in [5] and in assay [7] was “inactive” throughout. Besides, the Potency result in assay [8] was “inactive”. Further, the Potency result is “inactive and 21.9 µM (active)” in assay [6]; “inactive and 21.9 µM (active)” in assay [9].
Turning to `OC(Cn1cncn1)(Cn1cncn1)c1ccc(F)cc1F`, the Potency entry in assay [1], in assay [2], in [3], in assay [4], in assay [5] and in assay [6] was “inactive” in each case. In addition, the Potency entry in [9], in [7] and in assay [8] was “inactive” in each case.
With `O=C(O)c1cccnc1`, the Potency entry in assay [1], in assay [2], in assay [3], in assay [4], in assay [5] and in assay [6] was “inactive” throughout. Also, the Potency entry in assay [7] and in assay [8] was “inactive” each time.
As to `c1ccc2[nH]ccc2c1`, the Potency in assay [1] is 6.81 µM (active) and inactive; in assay [3], 3.83 µM (active) and inactive; in [5], 15.2 µM (active) and inactive; in assay [6], 2.41 µM (active) and inactive. For the same compound, the Potency result in [2], in [4], in assay [9] and in assay [8] was “inactive” throughout.
With `CCOc1ccc(NC(=O)CC(C)O)cc1` (stereo unspecified), the Potency entry in assay [1], in [2], in [3], in assay [4], in assay [5] and in assay [6] was “inactive” throughout. Further, the Potency result in assay [7] and in assay [8] was “inactive” in each case.
As to `CC1(C)[C@@H]2CC[C@@]1(C)C(=O)C2`, in assay [1], the Potency entry is “inactive and 8.49 µM (active)”. Also, the Potency result in assay [2], in assay [3], in assay [4], in assay [5], in [6] and in assay [9] was “inactive” each time. Moreover, the Potency entry in [7] and in [8] was “inactive” throughout.
With `CC(C)(Oc1ccc(C2CC2(Cl)Cl)cc1)C(=O)O` (stereo unspecified), the Potency result in [1], in assay [2], in assay [3], in [4], in assay [5] and in [6] was “inactive” throughout. Moreover, the Potency entry in assay [9], in [7] and in assay [8] was “inactive” each time.
As to `OCCc1ccccc1`, the Potency result in assay [1], in assay [2], in assay [3], in assay [4], in assay [5] and in assay [6] was “inactive” in each case. Further, the Potency entry in assay [7] and in [8] was “inactive” each time.
Regarding `COc1ccc2[nH]cc(CCNC(C)=O)c2c1`, the Potency entry in [1], in assay [2], in [3], in assay [4], in assay [5] and in [6] was “inactive” throughout. Besides, the Potency entry in assay [7] and in assay [8] was “inactive” throughout.
Regarding `COC(=O)[C@H](Cc1ccccc1)NC(=O)[C@@H](N)CC(=O)O` (H-Asp-Phe-OMe), the Potency result in [1], in assay [2], in assay [3], in assay [4], in assay [5] and in [6] was “inactive” throughout. In addition, the Potency result in [7] and in [8] was “inactive” throughout.
With `O=C(O)CCC(=O)O`, the Potency entry in assay [1], in assay [2], in assay [3], in [4], in assay [5] and in [6] was “inactive” in each case. In addition, the Potency result in [7] and in assay [8] was “inactive” each time.
In the case of `Cc1ccccc1C(OCCN(C)C)c1ccccc1` (stereo unspecified), the Potency result in assay [1], in assay [2], in assay [3], in assay [4], in [5] and in assay [6] was “inactive” throughout. For the same compound, the Potency result in [9], in assay [7] and in assay [8] was “inactive” each time.
With `NC(N)=NC(=O)c1nc(Cl)c(N)nc1N`, the Potency result in assay [1], in [2], in [3], in assay [4], in assay [5] and in [6] was “inactive” in each case. Further, the Potency entry in [7] and in assay [8] was “inactive” in each case.
Turning to `CCCCCCCCCCCCCCCC(=O)O`, the Potency entry in assay [1], in [2], in assay [3], in assay [4], in [5] and in assay [6] was “inactive” each time. For the same compound, the Potency result in [7] and in assay [8] was “inactive” in each case.
Turning to `CCCNC(=O)NS(=O)(=O)c1ccc(Cl)cc1`, the Potency entry in assay [1], in assay [2], in assay [3], in [4], in assay [5] and in assay [6] was “inactive” each time. The Potency entry in assay [9], in [7] and in assay [8] was “inactive” throughout.
For the compound `Cc1cc(=O)[nH]c(=S)[nH]1`, the Potency entry in assay [1], in assay [2], in [3], in assay [4], in assay [5] and in [6] was “inactive” throughout. Also, the Potency result in assay [9], in assay [7] and in assay [8] was “inactive” each time.
Turning to `O=C(O)c1cc(N=Nc2ccc(S(=O)(=O)Nc3ccccn3)cc2)ccc1O`, the Potency result in assay [1], in [2], in assay [3], in assay [4], in assay [5] and in [6] was “inactive” throughout. Besides, the Potency entry in [9] and in assay [7] was “inactive” in each case. Further, the Potency in assay [8] is 11 µM (active) and 21.9 µM (active).
